Measurements taken from PubChem BioAssay (EPA / NIEHS).
The source made the active and inactive calls. The calls were made as follows: active = hit-call score of the fitted dose curve at least 0.9, where 1 is the maximum; inactive = score below 0.9.

Experiments:
Conditions in all cases: mRNA level, 48 h; actives raise or lower the signal
[1] = read-out: Cytochrome P450 (CYP24A1), CYP24A1 (gene 1591); experiment: LTEA_HepaRG_CYP24A1: Life Technologies and Expression Analysis (LTEA) Assay for Cytochrome P450 (CYP24A1) using HepaRG (AID 2283478)
Summary of the method: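 mRNA of CYP24A1 quantified by TaqMan qRT-PCR (ACTB/GAPDH/POLR2A normalization) after 48 h chemical exposure of HepaRG cells, top concentration 100 uM, half-log steps, 0.5% DMSO vehicle, duplicates. Curves fitted bidirectionally against DMSO baseline.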

[2] = read-out: Cytochrome P450 (CYP1A2), CYP1A2 (gene 1544); experiment: LTEA_HepaRG_CYP1A2: Life Technologies and Expression Analysis (LTEA) Assay for Cytochrome P450 (CYP1A2) using HepaRG (AID 2283479)
Summary of the method: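 CYP1A2 transcript measured by TaqMan qRT-PCR against three housekeeping genes after 48-hour chemical exposure of HepaRG cells. Eight-point half-log series topping at 100 uM in 0.5% DMSO, duplicates; gain or loss fitted relative to vehicle.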

[3] = read-out: Cytochrome P450 (CYP2B6), CYP2B6 (gene 1555); experiment: LTEA_HepaRG_CYP2B6: Life Technologies and Expression Analysis (LTEA) Assay for Cytochrome P450 (CYP2B6) using HepaRG (AID 2283481)
Summary of the method: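 CYP2B6 transcript level quantified by qRT-PCR against three housekeeping genes, fitted bidirectionally relative to DMSO. HepaRG cultures received chemicals for 48 h, 8-point half-log series from 100 uM in 0.5% DMSO, duplicate wells, serum-free induction medium.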

CYP2C8 (gene 1558) = experiment: LTEA_HepaRG_CYP2C8: Life Technologies and Expression Analysis (LTEA) Assay for CYP2C8 using HepaRG (AID 2283483)
Summary of the method: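 CYP2C8 expression measured by TaqMan qRT-PCR and normalized to three housekeeping genes. HepaRG cultures were treated for 48 h with an eight-point half-log series topping at 100 uM, vehicle 0.5% DMSO, duplicates; fitted both directions against DMSO.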

CYP2C9 (gene 1559) = experiment: LTEA_HepaRG_CYP2C9: Life Technologies and Expression Analysis (LTEA) Assay for CYP2C9 using HepaRG (AID 2283484)
Summary of the method: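 CYP2C9 transcript level, quantified by TaqMan qRT-PCR against three housekeeping genes, was fitted bidirectionally relative to 0.5% DMSO. HepaRG cultures were treated 48 h, in duplicate, at eight half-log concentrations topping at 100 uM.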

CYP2E1 (gene 1571) = experiment: LTEA_HepaRG_CYP2E1: Life Technologies and Expression Analysis (LTEA) Assay for CYP2E1 using HepaRG (AID 2283485)
Summary of the method: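 CYP2E1 transcript measured by Fluidigm qRT-PCR against three housekeeping genes in human HepaRG cells treated 48 h (top 100 uM, half-log steps, 0.5% DMSO vehicle). Gain or loss fitted relative to DMSO baseline.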

CYP4A11 (gene 1579) = experiment: LTEA_HepaRG_CYP4A11: Life Technologies and Expression Analysis (LTEA) Assay for CYP4A11 using HepaRG (AID 2283486)
Summary of the method: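 Readout is CYP4A11 transcript level by qRT-PCR, normalized to three housekeeping genes and fitted bidirectionally against 0.5% DMSO. Human HepaRG cells were treated 48 h, in duplicate, with an 8-point half-log series topping at 100 uM.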

[4] = read-out: Pro-epidermal growth factor (Homo sapiens) (UniProt P01133); experiment: LTEA_HepaRG_EGF: Life Technologies and Expression Analysis (LTEA) Assay for Epidermal growth factor (EGF) using HepaRG (AID 2283489)
Summary of the method: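 EGF transcript measured by Fluidigm TaqMan qRT-PCR with three housekeeping genes for normalization, 48 h after dosing HepaRG cultures in duplicate (top 100 uM, half-log steps, 0.5% DMSO vehicle). Gain or loss relative to DMSO fitted.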

[5] = read-out: Early growth response protein 1 (EGR1) transcription factor, EGR1 (gene 1958); experiment: LTEA_HepaRG_EGR1: Life Technologies and Expression Analysis (LTEA) Assay for Early growth response protein 1 (EGR1) transcription factor using HepaRG (AID 2283490)
Summary of the method: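 EGR1 transcript levels quantified by qRT-PCR (Fluidigm arrays) against three housekeeping genes after 48 h chemical exposure of HepaRG cells. Eight-point half-log series topping at 100 uM, 0.5% DMSO vehicle, analyzed for gain or loss.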

[6] = read-out: Ezrin (EZR), EZR (gene 7430); experiment: LTEA_HepaRG_EZR: Life Technologies and Expression Analysis (LTEA) Assay for Ezrin (EZR) using HepaRG (AID 2283491)
Summary of the method: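 Differentiated human HepaRG cells, 48 h after plating, were exposed in serum-free induction medium for 48 hours to eight half-log concentrations up to 100 uM in 0.5% DMSO. EZR mRNA was measured by TaqMan qRT-PCR, normalized to ACTB, GAPDH and POLR2A, and fitted bidirectionally against DMSO.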

[7] = read-out: Cytochrome P450 3A7 (Homo sapiens) (UniProt P24462); experiment: LTEA_HepaRG_CYP3A7: Life Technologies and Expression Analysis (LTEA) Assay for CYP3A7 using HepaRG (AID 2283492)
Summary of the method: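 CYP3A7 transcript measured by qRT-PCR (ACTB, GAPDH, POLR2A normalization) after 48 h chemical exposure of HepaRG cells in duplicate. Eight half-log concentrations, maximum 100 uM, 0.5% DMSO vehicle; bidirectional curve fitting against DMSO baseline.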

CYP3A5 (gene 1577) = experiment: LTEA_HepaRG_CYP3A5: Life Technologies and Expression Analysis (LTEA) Assay for CYP3A5 using HepaRG (AID 2283493)
Summary of the method: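 mRNA levels were quantified by qRT-PCR on Fluidigm arrays and normalized to three housekeeping genes. Differentiated HepaRG cells received 48 h exposure (top 100 uM, half-log steps, 0.5% DMSO vehicle, duplicate); bidirectional fitting versus DMSO.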

[8] = read-out: Fatty Acid-Binding Protein 1 (FABP1), FABP1 (gene 2168); experiment: LTEA_HepaRG_FABP1: Life Technologies and Expression Analysis (LTEA) Assay for Fatty Acid-Binding Protein 1 (FABP1) using HepaRG (AID 2283494)
Summary of the method: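 FABP1 expression by TaqMan qRT-PCR, normalised to three housekeeping genes, in HepaRG cells after 48 h chemical treatment. Eight-point half-log series topping at 100 uM in 0.5% DMSO, duplicates; gain or loss fitted relative to vehicle.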

[9] = read-out: Cytochrome P450 4A22 (Homo sapiens) (UniProt Q5TCH4); experiment: LTEA_HepaRG_CYP4A22: Life Technologies and Expression Analysis (LTEA) Assay for Cytochrome P450 4A22 (CYP4A22) using HepaRG (AID 2283495)
Summary of the method: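 Gene expression measured by qRT-PCR against three housekeeping genes (ACTB, GAPDH, POLR2A), with gain or loss fitted relative to 0.5% DMSO vehicle. HepaRG cultures received 48 h chemical treatment, top concentration 100 uM, half-log steps, duplicate wells.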

[10] = read-out: Cytochrome P450 7A1 (Homo sapiens) (UniProt P22680); experiment: LTEA_HepaRG_CYP7A1: Life Technologies and Expression Analysis (LTEA) Assay for Cytochrome P450 7A1 (CYP7A1) using HepaRG (AID 2283496)
Summary of the method: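 HepaRG, 48 h exposure, 8-pt half-log series from 100 uM, 0.5% DMSO vehicle, duplicates. Readout: TaqMan qRT-PCR mRNA vs three housekeeping genes; bidirectional curve fit against DMSO baseline.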

[11] = read-out: Glutathione S-Transferase (GSTA2), GSTA2 (gene 2939); experiment: LTEA_HepaRG_GSTA2: Life Technologies and Expression Analysis (LTEA) Assay for Glutathione S-Transferase (GSTA2) using HepaRG (AID 2283497)
Summary of the method: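 GSTA2 transcript levels came from Fluidigm TaqMan qRT-PCR normalized to three housekeeping genes, fitted in both directions against DMSO. HepaRG cultures received chemicals for 48 h in serum-free induction medium (0.5% DMSO), 8 half-log concentrations up to 100 uM, duplicate.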

[12] = read-out: Cytochrome P450 3A4 (Homo sapiens) (UniProt P08684); experiment: LTEA_HepaRG_CYP3A4: Life Technologies and Expression Analysis (LTEA) Assay for CYP3A4 using HepaRG (AID 2283487)
Summary of the method: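 Differentiated HepaRG cells in serum-free induction medium exposed in duplicate for 48 h to 8 half-log concentrations up to 100 uM in 0.5% DMSO. CYP3A4 mRNA measured by qRT-PCR normalized to ACTB, GAPDH and POLR2A; bidirectional fit versus DMSO.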

[13] = read-out: DNA damage-inducible transcript 3 (DDIT3), DDIT3 (gene 1649); experiment: LTEA_HepaRG_DDIT3: Life Technologies and Expression Analysis (LTEA) Assay for DNA damage-inducible transcript 3 (DDIT3) using HepaRG (AID 2283488)
Summary of the method: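 DDIT3 transcript was quantified by qRT-PCR with ACTB/GAPDH/POLR2A normalization after 48 h chemical treatment of differentiated HepaRG cells in 0.5% DMSO. Dosing was eight-point, half-log, top 100 uM, duplicate wells. Curves fitted bidirectionally versus DMSO.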

Measured: AC50

Chain of Cytochrome P450 3A4 (Homo sapiens) (P08684 whole entry, looked up): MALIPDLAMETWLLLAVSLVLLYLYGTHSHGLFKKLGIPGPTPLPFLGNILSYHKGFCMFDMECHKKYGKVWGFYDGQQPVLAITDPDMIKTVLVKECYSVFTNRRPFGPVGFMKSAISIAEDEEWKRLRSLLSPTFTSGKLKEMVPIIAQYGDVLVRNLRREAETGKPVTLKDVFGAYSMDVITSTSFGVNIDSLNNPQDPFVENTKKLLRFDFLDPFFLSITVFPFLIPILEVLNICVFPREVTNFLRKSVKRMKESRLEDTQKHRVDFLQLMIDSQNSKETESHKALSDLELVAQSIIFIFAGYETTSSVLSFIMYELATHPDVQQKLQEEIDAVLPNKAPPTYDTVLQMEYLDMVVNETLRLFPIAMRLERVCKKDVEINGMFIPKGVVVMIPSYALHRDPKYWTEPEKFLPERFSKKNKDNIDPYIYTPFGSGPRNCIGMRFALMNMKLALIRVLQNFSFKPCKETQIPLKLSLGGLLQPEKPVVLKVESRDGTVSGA
Chain of Cytochrome P450 3A7 (Homo sapiens) (P24462 whole entry, looked up): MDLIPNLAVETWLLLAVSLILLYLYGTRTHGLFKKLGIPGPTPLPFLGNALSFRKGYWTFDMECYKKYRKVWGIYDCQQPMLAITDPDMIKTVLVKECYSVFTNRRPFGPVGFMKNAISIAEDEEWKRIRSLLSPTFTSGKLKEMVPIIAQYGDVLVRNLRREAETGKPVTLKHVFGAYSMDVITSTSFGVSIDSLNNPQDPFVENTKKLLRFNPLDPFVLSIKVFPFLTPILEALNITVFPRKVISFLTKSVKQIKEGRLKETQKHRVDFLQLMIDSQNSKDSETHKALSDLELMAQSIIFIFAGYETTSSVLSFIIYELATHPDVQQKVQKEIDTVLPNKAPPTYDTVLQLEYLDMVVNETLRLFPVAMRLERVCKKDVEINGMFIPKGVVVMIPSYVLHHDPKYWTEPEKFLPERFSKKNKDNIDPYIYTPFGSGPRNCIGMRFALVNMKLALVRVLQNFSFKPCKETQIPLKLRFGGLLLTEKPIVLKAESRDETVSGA

CCOC(=O)c1ccc(O)cc1
inactive: [1] | [2] | [3] | CYP2C8 (gene 1558) | CYP2C9 (gene 1559) | CYP2E1 (gene 1571) | CYP4A11 (gene 1579) | [4] | [5] | [6] | [7] | CYP3A5 (gene 1577) | [8] | [9] | [10] | [11]

COC(=O)c1ccc(I)cc1S(=O)(=O)NC(=O)Nc1nc(C)nc(OC)n1
inactive: [1] | [3] | CYP2C8 (gene 1558) | CYP2C9 (gene 1559) | CYP2E1 (gene 1571) | CYP4A11 (gene 1579) | [4] | [5] | [6] | [7] | CYP3A5 (gene 1577) | [8] | [9] | [11]
active: [2] 50 µM | [12] 29.3 µM

C[C@]12C[C@H](O)[C@H]3[C@@H](CCC4=CC(=O)CC[C@@]43C)[C@@H]1CC[C@@H]2C(=O)CO
inactive: [1] | CYP2E1 (gene 1571) | CYP4A11 (gene 1579) | [4] | [5] | [6] | CYP3A5 (gene 1577) | [8] | [9] | [10] | [11]
active: [3] 50 µM | CYP2C8 (gene 1558) 50 µM | [7] 50 µM

CCOC(=O)NCCOc1ccc(Oc2ccccc2)cc1
active: [2] 84.5 µM | [3] 81.4 µM | CYP2C8 (gene 1558) 81.1 µM | CYP2C9 (gene 1559) 80 µM | CYP2E1 (gene 1571) 83.8 µM | CYP4A11 (gene 1579) 84.1 µM | [12] 87.8 µM | [13] 89 µM | CYP3A5 (gene 1577) 84.8 µM | [8] 79.1 µM | [9] 83.2 µM | [10] 83.9 µM | [11] 88.5 µM
inactive: [1] | [4] | [5] | [6] | [7]

CCCCC(CC)COC(=O)c1ccccc1C(=O)O (centres undefined)
inactive: [1] | [2] | CYP2C8 (gene 1558) | CYP2C9 (gene 1559) | [4] | [5] | [6] | CYP3A5 (gene 1577) | [8] | [9] | [11]
active: [3] 29.1 µM | CYP2E1 (gene 1571) 76.7 µM | CYP4A11 (gene 1579) 50.8 µM | [10] 50.8 µM

O=C(c1ccccc1)C1CCCCC1
inactive: [1] | [2] | CYP2C8 (gene 1558) | CYP2C9 (gene 1559) | CYP2E1 (gene 1571) | CYP4A11 (gene 1579) | [12] | [4] | [5] | [6] | [7] | CYP3A5 (gene 1577) | [8] | [9] | [10] | [11]
active: [3] 25 µM

C=CCOC(Cn1ccnc1)c1ccc(Cl)cc1Cl (centres undefined)
inactive: [1] | [5] | [6]
active: [3] 31.6 µM | CYP2C8 (gene 1558) 27.2 µM | CYP2C9 (gene 1559) 33.1 µM | CYP2E1 (gene 1571) 13.1 µM | CYP4A11 (gene 1579) 28.1 µM | [4] 85 µM | CYP3A5 (gene 1577) 79.6 µM | [8] 28.6 µM | [9] 18.6 µM | [10] 35.3 µM
